Our source for the outcome values is PubChem BioAssay AID2410 (Southern Research Specialized Biocontainment Screening …, 2010).

In all, about 2,500 compounds went through this assay and about 2,100 (84%) were called active.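 How the source made its calls: active means toxic compounds, whose cell viability fell below 70% of untreated control cells; inactive means the rest.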 So high a share suggests a set chosen from earlier hits. These entries were drawn from the full list. Measured potencies and affinities stand elsewhere.

This experiment in a line: HEp-2 cell cytotoxicity, dose response, cytotoxicity control for RSV inhibitor project, HTS (AID 2410).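 Further: cells exposed to compound for six days before readout.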 The settings on record: HEp-2 viability, luminescence, cytotoxicity counter-screen; series mostly up to 50 µM.
On to `O=C(CCn1c(=O)c2ccccc2n(Cc2cc(=O)n3ccccc3n2)c1=O)NCc1ccco1`, for which the result was inactive.

As for `NC(=O)COc1ccc2c3c(c(=O)oc2c1)CCCCC3`, the outcome was inactive.

With `CCOC(=O)c1c(C)oc2c1cc(O)c1ccccc12`, the result was inactive.

Take `Cn1c2ccccc2c2cc([N+](=O)[O-])ccc21`: the result was inactive.

Regarding `CC(=O)Cc1nsc(NC(=O)c2oc(-c3ccccc3Cl)cc2C)n1`, the call was inactive.

For the molecule `Cc1ccc(NC(=O)c2ccc(NS(=O)(=O)c3cccc4cccnc34)cc2)cc1`, the molecule was called inactive.

As to `Cn1c(=O)c2c3c(sc2n2cnnc12)CCC3`, the molecule was classed as inactive.

Regarding `Cc1ccc(S(=O)(=O)N2CCC(C(=O)OCC(=O)N3CCCC3=O)CC2)cc1C`, the result was inactive.

In the case of `O=C(N=Nc1c(O)[nH]c2ccc([N+](=O)[O-])cc12)c1ccccc1[N+](=O)[O-]`, the outcome was inactive.

As for `O=C(CNC(=O)c1ccco1)N=Nc1c(O)[nH]c2ccc([N+](=O)[O-])cc12`, the result was inactive.

On to `COc1ccc(Cl)cc1NC(=O)C1(c2cccs2)CCOCC1`, for which the result was inactive.

Consider `Cc1ccc(NC(=O)CN(C)S(=O)(=O)c2cccc3cccnc23)c(C)c1`, for which the call was inactive.

As to `COc1ccccc1CNC(=O)C1CCCN1S(=O)(=O)c1cccc2cccnc12` (centres undefined), the molecule was classed as inactive.

Regarding `Cc1ccc(-c2csc3nc(C)n(N)c(=O)c23)o1`, the outcome was inactive.

For `C=C(C)C(=O)Nc1cccc(C2=NOC3(C2)C[C@@H](C(N)=O)N(C(=O)c2ccc(OC)cc2)C3)c1` (some centres undefined), the call was inactive.

Take `CCOC(=O)c1ccc2[nH]c3c(c2c1)CN(C)CC3`: the outcome was inactive.

As for `C/C(N)=C(/C#N)C(=O)COC(=O)c1cc2c(s1)CCCC2`, the molecule was called inactive.

For the molecule `CNS(=O)(=O)c1ccc(OC)c(-c2nnc3c4ccccc4c(C)nn23)c1`, the call was inactive.

`COc1ccc(C(C(=O)NC2CCCC2)N(C(=O)c2snc(C(N)=O)c2N)c2cc(C)ccc2OC)cc1OC` (centres undefined): the result was inactive.

Regarding `C=C(C)Cn1c(N2CC(C)CC(C)C2)nc2c1c(=O)[nH]c(=O)n2C` (centres undefined), the molecule was called inactive.

As for `Brc1cccc(-c2nc(-c3ccncc3)no2)c1`, the call was inactive.

As to `CC(C)(C)c1cc(NC(=O)c2cc(F)c(F)c(F)c2F)no1`, the result was inactive.

Consider `Cc1ccc(N2C=Nc3ccc(C)c4nc(C)cc2c34)cc1`, for which the outcome was inactive.

Regarding `CC1(C)CC(=O)C2=C(C1)OC(N)=C(C#N)C2C#Cc1ccccc1` (centres undefined), the molecule was classed as inactive.

Turning to `O=C(O)c1cc(-c2ccc(/C=C3\NC(=O)N(c4ccc(Cl)cc4)C3=O)o2)ccc1Cl`, the molecule was called inactive.

Turning to `CC(=O)Oc1cc(OC(C)=O)c2c(C)cc(=O)oc2c1`, the molecule was called inactive.

Take `COc1cc(/C=N/O)cc(Br)c1OCc1cccc(Cl)c1`: the result was inactive.

Consider `COc1ccc(-n2c(SCC(=O)/C(C#N)=C(\C)N)nc3ccccc3c2=O)cc1OC`, for which the molecule was called inactive.

For the molecule `Cc1ccc(-n2c(=O)c3sccc3n(Cc3cc(=O)n4ccccc4n3)c2=O)cc1`, the call was inactive.

In the case of `Nc1ccc(Sc2cc(Cl)nc(N)n2)cc1`, the molecule was classed as inactive.

For `Cc1ccc(OCC(=O)Nc2c[nH]c(=O)[nH]c2=O)cc1C`, the result was inactive.

For the molecule `CCC(=O)Nc1ccc(C(=O)OCC(=O)c2ccc(C)c([N+](=O)[O-])c2)cc1`, the call was inactive.

For the molecule `COc1ccc(C(=O)N2CC(c3ccc(Cl)cc3)CC2=O)cc1` (centres undefined), the outcome was inactive.

For the molecule `CSc1nc(C)c(C(=O)Nc2ccccc2)c(-c2ccco2)c1C#N`, the call was inactive.

Regarding `CCn1c2ccccc2c2cc(NC(=O)C(=O)NCC3CCCO3)ccc21` (centres undefined), the molecule was classed as inactive.

In the case of `Cc1ccc(C(=O)OCC(=O)c2c[nH]c3ccccc23)cc1NC(=O)c1ccco1`, the outcome was inactive.

`Cn1c(=NC(=O)c2ccco2)sc2ccccc21`: the result was inactive.

For `CC[C@@]12C(=O)N(c3ccc(OC)cc3)C(=O)N1[C@H](c1ccc(Cl)cc1)[C@@H]1C(=O)N(C3CCCCC3)C(=O)[C@@H]12`, the molecule was called inactive.

In the case of `CCOC(=O)c1sc2nc(COC(=O)c3c(F)cccc3F)[nH]c(=O)c2c1C`, the molecule was classed as inactive.

Regarding `CCOC(=O)c1sc2nc(C)[nH]c(=O)c2c1C`, the molecule was classed as inactive.

As for `Cc1nn(Cc2ccc(F)cc2)c(C)c1NC(=O)c1cnn2c1NC(c1ccccc1)CC2C(F)(F)F` (centres undefined), the molecule was called inactive.

For the molecule `CCN(c1cc(C)cc(C)c1)S(=O)(=O)c1nnc(NC(=O)C(C)C)s1`, the call was inactive.

In the case of `O=C(c1ccc(Br)o1)N1CCN(c2ccc3nnc(-c4ccccc4)n3n2)CC1`, the call was inactive.

For the molecule `Cc1ccc(S(=O)(=O)N2CCN(C)CC2)cc1-c1nnc2c3ccccc3c(C)nn12`, the result was inactive.

On to `COc1ccc(C(=O)O/N=C2\C(=O)N(C)c3ccccc32)cc1`, for which the outcome was inactive.

Turning to `N#Cc1cc(Cl)c(N2CCOCC2)cc1C#N`, the molecule was classed as inactive.

With `O=C(O)CSc1cn(Cc2ccccc2)c2ccccc12`, the outcome was inactive.

Consider `CC1CCN(C(=O)Cn2c(=O)n(-c3ccc(F)cc3)c(=O)c3sccc32)CC1`, for which the molecule was called inactive.

For the molecule `O=C(Nc1cc(Cl)cc(Cl)c1)c1ccc(Cn2c(=O)[nH]c3ccsc3c2=O)cc1`, the molecule was classed as inactive.

Consider `COc1ccc(S(=O)(=O)NC(C)(C)C)cc1-c1nnc2c3ccccc3c(C)nn12`, for which the call was inactive.

For the molecule `O=C1c2cccnc2C(Nc2ccc(Cl)cc2)N1Cc1cccs1` (centres undefined), the molecule was classed as inactive.

For `O=C(Nc1ccc2c(c1)CCC2)c1ccc(F)cc1`, the molecule was classed as inactive.

`Cn1ncc(Cl)c1C(=O)Nc1ccc(Cl)cn1`: the molecule was classed as inactive.

For `COc1ccccc1C(=O)NCCNc1nc2cc(C)cc(C)c2cc1C#N`, the outcome was inactive.

On to `CN(C)c1ccc(C2CC(c3cccc(NS(C)(=O)=O)c3)=NN2C(=O)c2ccccc2)cc1` (centres undefined), for which the result was inactive.

With `CCc1cccc2c(C(=O)COC(=O)c3ccccc3)c[nH]c12`, the result was inactive.

With `CCc1nn(CCCC(=O)NCc2ccccc2Br)c(=O)c2cc3occc3n12`, the molecule was classed as inactive.

`Cc1ccc(CNc2ccc([N+](=O)[O-])cc2C(N)=O)cc1`: the molecule was classed as inactive.

With `CC(C)Cc1nc2n[nH]c(N)c2c2c1CCC2`, the call was inactive.

For the molecule `COc1ccc(CN2C(=O)c3cccnc3C2Nc2cc(Cl)c(OC)cc2OC)cc1` (centres undefined), the molecule was classed as inactive.

Regarding `CC(Oc1ccccc1F)C(=O)Nc1ccc2ccccc2c1` (centres undefined), the call was inactive.

With `COc1cc(OC)cc(C(=O)NCCNc2nc3cc(C)cc(C)c3cc2C#N)c1`, the outcome was inactive.

`O=C1c2cccnc2C(Nc2ccccc2)N1Cc1ccco1` (centres undefined): the call was inactive.

In the case of `Cc1cc(C)c2c(c1)c(C)cc1nnc(SCC(=O)NCc3ccco3)n12`, the molecule was classed as inactive.

With `CS(=O)(=O)N1CCC(Oc2ccccc2C(=O)N2CCN(CC3CC3)CC2)CC1`, the molecule was called inactive.

As for `COc1cc(NC2c3ccccc3C(=O)N2Cc2ccc3c(c2)OCO3)cc(OC)c1OC` (centres undefined), the result was inactive.

In the case of `COc1ccc(NC2c3ccccc3C(=O)N2Cc2ccccc2Cl)cc1OC` (centres undefined), the outcome was inactive.

Regarding `CCN(CC)S(=O)(=O)c1cc(C(=O)c2nccn2C)ccc1Cl`, the molecule was classed as inactive.

On to `Cc1ccc(C2C3CSCC=C3C(C#N)=C(N)C2(C#N)C#N)cc1` (centres undefined), for which the outcome was inactive.

`O=C(CSc1ccc2ccccc2c1)NC1CCCc2ccccc21` (centres undefined): the molecule was classed as inactive.

On to `CCC1CCc2c(sc(NC(C)=O)c2C#N)C1` (centres undefined), for which the outcome was inactive.

For `COCCNC(=S)N1CCc2cc(OC)c(OC)cc2C1COc1cc(C)cc(C)c1` (centres undefined), the molecule was called inactive.

For `Cc1c(-c2ccccc2)c(=O)oc2ccc(O)cc12`, the result was inactive.

`O=C(CCCn1c(=O)c2sccc2n(Cc2cc(=O)n3ccccc3n2)c1=O)NCc1ccco1`: the molecule was called inactive.

Consider `O=C(CCn1c(=O)c2sccc2n(Cc2cc(=O)n3ccccc3n2)c1=O)NCc1ccco1`, for which the call was inactive.

Take `CCC(CC)NC(=O)COC(=O)c1ccc(NS(=O)(=O)c2ccc3c(c2)OCCO3)cc1`: the molecule was called inactive.

`CCOC(=O)c1cc(CC)sc1NC(=O)c1ccc2c(c1)OCCO2`: the result was inactive.

`Cc1cccc(Nc2nc(OCC#N)nc(N(C)C)n2)c1`: the outcome was inactive.

With `Cc1ccc(S(=O)(=O)N2CCN(CCO)CC2)cc1-c1nnc2c3ccccc3c(C)nn12`, the molecule was called inactive.

As to `Cc1ccnc(NS(=O)(=O)c2ccc(NC(=O)Cc3ccccc3)cc2)n1`, the molecule was classed as inactive.

For `Cc1ccc(C2=NN(C(=O)COc3ncnc4ccccc34)C(c3ccco3)C2)cc1` (centres undefined), the call was inactive.

Regarding `O=C1CN2C(=Nc3ccc(Cl)cc3C2c2ccccc2)CN1` (centres undefined), the result was inactive.

As to `O=C1CC(Sc2nnc(-c3ccccc3)o2)C(=O)N1c1ccccc1` (centres undefined), the result was inactive.

With `CN(CCO)c1nc(N)c2c(N)nc3c(c2c1C#N)CC(=O)N3Cc1cccs1`, the call was inactive.

Take `Clc1cccc(Nc2ncnc3c2cnn3-c2ccccc2)c1`: the result was inactive.

As to `CCOc1ccc2nc(NC(=O)Cc3cccs3)sc2c1`, the outcome was inactive.

For the molecule `Cc1ccc2nc(NC(=O)CCn3c(=O)sc4ccccc43)sc2c1`, the call was inactive.

For the molecule `COc1cc(NC2c3ncccc3C(=O)N2Cc2ccco2)cc(OC)c1OC` (centres undefined), the call was inactive.

As to `Cc1ccc(-n2nc3c(=O)n(CCCC(=O)NCC(C)c4ccccc4)nc(C)c3c2C)cc1` (centres undefined), the result was inactive.

As to `CC(C(=O)N=Nc1c(O)[nH]c2ccccc12)n1cnc2ccccc2c1=O` (centres undefined), the outcome was inactive.

Take `CCOC(=O)Cc1nnc(Nc2ccc(C)cc2)c2ccccc12`: the result was inactive.

In the case of `COC(=O)c1c(NC(NC(=O)C(C)(C)C)C(Cl)(Cl)Cl)sc2c1CCC2` (centres undefined), the result was inactive.

Take `Cc1ccc(OCc2ccc(Br)cc2)c([N+](=O)[O-])n1`: the molecule was classed as inactive.

Consider `COc1ccc(CNC(=O)CCCn2nc(C)c3c(C)n(-c4ccc(C)cc4)nc3c2=O)cc1`, for which the molecule was called inactive.

On to `O=C(CSc1nc2nc3c(cc2c(=O)n1-c1ccccc1)CCCC3)Nc1cccc2ccccc12`, for which the molecule was called inactive.

`Nc1c2c(nc3sc4c(c13)CCCC4)-c1ccccc1CC2`: the molecule was classed as inactive.

With `Cc1noc(C)c1C(=O)OC(C)C(=O)Nc1ccc(S(=O)(=O)NC(C)C)cc1` (centres undefined), the molecule was classed as inactive.

For the molecule `CCCCc1cc(=O)oc2c3c(cc(OCC(=O)N4CCC[C@H]4C(=O)O)c12)OC(C)(C)CC3`, the result was inactive.

`Cc1cc(C)c2c(n1)sc1c(N3CCCCC3)ncnc12`: the molecule was called inactive.

`COc1ccc(Cl)cc1NS(=O)(=O)c1c(C)[nH]c(C)c1C(=O)N1CCCCC1`: the molecule was called inactive.

Consider `COc1ccc(N(CC(=O)NC2CCCC2)C(=O)c2ccc(C)s2)c(OC)c1`, for which the molecule was called inactive.

With `CCCc1c(C(=O)Nc2ccc(C(F)(F)F)cc2)cnn1-c1ccccc1`, the molecule was called inactive.

Turning to `Cc1cc(C)c(C)c(C(=O)CSc2nnc(-c3ccc4[nH]c(C)c(C)c4c3)o2)c1C`, the result was inactive.

Regarding `Cc1c(NC(=O)CN2C(=O)c3ccccc3C2=O)c(=O)n(-c2ccccc2)n1C`, the molecule was classed as inactive.
